# According to paper PMC7862700, “An all-to-all approach to the identification of sequence-specific readers for epigenetic DNA modifications on cytosine”:
# Columns and labels:
# Assay in all cases: DAPPL (digital affinity profiling via proximity ligation, sequencing); 10 mM Tris-HCl pH 7.5, 50 mM NaCl, 1 mM DTT, 4% glycerol, room temperature, 30 min; GST-TFs on glutathione beads, 16-mer random dsDNA library, 0.1% formaldehyde crosslink after washing; high values mean tight binding
# FLI1 = target: T1, FLI1 (Homo sapiens, UniProt Q01543 1-452); settings: protein: recombinant; tags: N-terminal GST; dsDNA, one strand shown
# T1 sequence: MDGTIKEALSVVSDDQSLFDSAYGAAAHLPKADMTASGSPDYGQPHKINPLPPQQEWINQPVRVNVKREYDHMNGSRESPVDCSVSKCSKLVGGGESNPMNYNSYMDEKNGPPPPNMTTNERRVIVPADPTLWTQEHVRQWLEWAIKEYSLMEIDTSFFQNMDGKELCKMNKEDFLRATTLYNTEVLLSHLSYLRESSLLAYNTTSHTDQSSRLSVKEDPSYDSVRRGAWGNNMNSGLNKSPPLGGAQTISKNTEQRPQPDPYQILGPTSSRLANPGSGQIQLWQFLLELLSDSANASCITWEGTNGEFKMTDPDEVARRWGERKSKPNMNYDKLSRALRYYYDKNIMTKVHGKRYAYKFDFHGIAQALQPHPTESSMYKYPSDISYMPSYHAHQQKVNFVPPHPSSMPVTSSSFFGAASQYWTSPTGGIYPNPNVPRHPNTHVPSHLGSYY
# In short: (§1)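 Pools were built from human transcription factors expressed in yeast as GST fusions, captured on glutathione beads and DNA-barcoded, along with a tag-only sample. Incubation with 200 nmole of a 16-mer random double-stranded DNA library lasted 30 min at room temperature in Tris/NaCl/DTT/glycerol buffer, and was followed by washing, 0.1% formaldehyde crosslinking, proximity ligation, PCR amplification and Illumina NextSeq500 sequencing. Binding signal is the quotient of each hexamer's read frequency for a factor and its frequency for the tag-only sample.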
# ELK1 = target: T2, ELK1 (Homo sapiens, UniProt P19419 1-428); settings: protein: recombinant; tags: N-terminal GST; dsDNA, one strand shown
# T2 sequence: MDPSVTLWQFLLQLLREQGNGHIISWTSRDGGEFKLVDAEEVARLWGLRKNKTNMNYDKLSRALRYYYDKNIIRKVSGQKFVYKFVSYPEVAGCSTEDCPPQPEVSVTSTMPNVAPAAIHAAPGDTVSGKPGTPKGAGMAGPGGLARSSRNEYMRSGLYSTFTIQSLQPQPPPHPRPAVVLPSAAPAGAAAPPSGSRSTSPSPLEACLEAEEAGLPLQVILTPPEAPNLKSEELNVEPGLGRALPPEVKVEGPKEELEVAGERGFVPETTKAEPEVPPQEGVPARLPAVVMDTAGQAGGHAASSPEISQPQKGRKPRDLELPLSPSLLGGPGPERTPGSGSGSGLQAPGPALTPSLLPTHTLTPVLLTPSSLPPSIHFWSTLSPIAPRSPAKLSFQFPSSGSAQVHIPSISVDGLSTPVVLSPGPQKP
# In short: as §1
# GABPA = target: T3, GABPA (Homo sapiens, UniProt Q06546 1-454); settings: protein: recombinant; tags: N-terminal GST; dsDNA, one strand shown
# T3 sequence: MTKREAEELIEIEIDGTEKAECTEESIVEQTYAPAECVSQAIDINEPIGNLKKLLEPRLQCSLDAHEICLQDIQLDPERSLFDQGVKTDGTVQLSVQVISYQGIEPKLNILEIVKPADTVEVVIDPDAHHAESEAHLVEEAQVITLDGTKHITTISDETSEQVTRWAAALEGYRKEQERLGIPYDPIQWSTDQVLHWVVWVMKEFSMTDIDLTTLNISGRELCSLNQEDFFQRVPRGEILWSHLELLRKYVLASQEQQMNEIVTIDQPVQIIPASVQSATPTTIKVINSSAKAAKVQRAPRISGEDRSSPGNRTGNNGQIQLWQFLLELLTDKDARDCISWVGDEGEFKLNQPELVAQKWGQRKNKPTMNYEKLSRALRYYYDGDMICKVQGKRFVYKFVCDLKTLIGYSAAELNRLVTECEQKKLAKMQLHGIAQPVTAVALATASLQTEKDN
# In short: as §1
# ERG = target: T4, ERG (Homo sapiens, UniProt P11308 1-479); settings: protein: recombinant; tags: N-terminal GST; dsDNA, one strand shown
# T4 sequence: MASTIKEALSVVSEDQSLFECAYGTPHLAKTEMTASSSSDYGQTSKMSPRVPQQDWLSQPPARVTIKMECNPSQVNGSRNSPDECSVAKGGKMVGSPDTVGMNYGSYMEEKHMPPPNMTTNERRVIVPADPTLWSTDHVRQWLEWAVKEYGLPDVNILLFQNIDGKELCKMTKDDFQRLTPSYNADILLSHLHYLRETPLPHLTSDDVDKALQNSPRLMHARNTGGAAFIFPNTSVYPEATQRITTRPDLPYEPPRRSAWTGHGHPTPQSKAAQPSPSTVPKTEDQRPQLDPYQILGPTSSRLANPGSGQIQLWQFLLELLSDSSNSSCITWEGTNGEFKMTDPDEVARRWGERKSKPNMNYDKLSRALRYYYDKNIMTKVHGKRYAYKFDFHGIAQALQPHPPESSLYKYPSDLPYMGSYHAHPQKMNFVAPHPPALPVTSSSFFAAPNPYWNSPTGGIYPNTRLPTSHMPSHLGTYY
# In short: as §1
# ELF1 = ELF1 (Homo sapiens, UniProt P32519 1-619); settings: protein: recombinant; tags: N-terminal GST; dsDNA, one strand shown
# Chain of ELF1 (P32519 whole entry): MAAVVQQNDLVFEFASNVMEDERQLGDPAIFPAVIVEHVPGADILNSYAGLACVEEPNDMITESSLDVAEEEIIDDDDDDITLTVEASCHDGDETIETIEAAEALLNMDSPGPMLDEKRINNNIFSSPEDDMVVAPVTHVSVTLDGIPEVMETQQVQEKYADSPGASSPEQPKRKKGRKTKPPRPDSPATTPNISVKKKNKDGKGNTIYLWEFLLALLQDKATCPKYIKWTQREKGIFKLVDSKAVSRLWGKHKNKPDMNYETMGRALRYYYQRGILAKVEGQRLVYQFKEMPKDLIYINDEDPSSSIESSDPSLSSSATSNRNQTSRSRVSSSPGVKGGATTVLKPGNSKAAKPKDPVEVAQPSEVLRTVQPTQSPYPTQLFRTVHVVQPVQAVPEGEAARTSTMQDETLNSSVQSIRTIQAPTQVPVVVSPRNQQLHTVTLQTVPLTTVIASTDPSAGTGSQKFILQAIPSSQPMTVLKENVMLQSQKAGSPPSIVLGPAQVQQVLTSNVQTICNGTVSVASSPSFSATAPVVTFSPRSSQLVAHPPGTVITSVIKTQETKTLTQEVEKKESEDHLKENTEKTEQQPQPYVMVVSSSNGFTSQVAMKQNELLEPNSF
# In short: as §1
# EHF = target: T5, EHF (Homo sapiens, UniProt Q9NZC4 1-300); settings: protein: recombinant; tags: N-terminal GST; dsDNA, one strand shown
# T5 sequence: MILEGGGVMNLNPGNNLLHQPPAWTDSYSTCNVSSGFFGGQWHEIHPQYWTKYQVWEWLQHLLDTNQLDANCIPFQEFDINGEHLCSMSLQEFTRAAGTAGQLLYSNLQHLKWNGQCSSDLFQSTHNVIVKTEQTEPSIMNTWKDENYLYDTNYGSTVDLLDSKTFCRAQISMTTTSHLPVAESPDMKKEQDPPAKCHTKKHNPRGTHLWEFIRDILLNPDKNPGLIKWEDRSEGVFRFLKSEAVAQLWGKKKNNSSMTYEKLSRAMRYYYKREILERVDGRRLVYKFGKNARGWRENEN
# In short: as §1
# SPIB = SPIB (Homo sapiens, UniProt Q01892 1-262); settings: protein: recombinant; tags: N-terminal GST; dsDNA, one strand shown
# Chain of SPIB (Q01892 whole entry): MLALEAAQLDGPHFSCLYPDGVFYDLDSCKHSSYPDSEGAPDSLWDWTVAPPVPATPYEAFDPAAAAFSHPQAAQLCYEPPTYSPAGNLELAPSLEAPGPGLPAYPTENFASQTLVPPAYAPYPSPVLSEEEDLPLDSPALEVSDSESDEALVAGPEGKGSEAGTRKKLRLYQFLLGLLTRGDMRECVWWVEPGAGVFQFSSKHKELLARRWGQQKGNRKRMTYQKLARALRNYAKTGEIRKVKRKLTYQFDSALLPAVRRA
# In short: as §1
# ELK3 = target: T6, ELK3 (Homo sapiens, UniProt P41970 1-407); settings: protein: recombinant; tags: N-terminal GST; dsDNA, one strand shown
# T6 sequence: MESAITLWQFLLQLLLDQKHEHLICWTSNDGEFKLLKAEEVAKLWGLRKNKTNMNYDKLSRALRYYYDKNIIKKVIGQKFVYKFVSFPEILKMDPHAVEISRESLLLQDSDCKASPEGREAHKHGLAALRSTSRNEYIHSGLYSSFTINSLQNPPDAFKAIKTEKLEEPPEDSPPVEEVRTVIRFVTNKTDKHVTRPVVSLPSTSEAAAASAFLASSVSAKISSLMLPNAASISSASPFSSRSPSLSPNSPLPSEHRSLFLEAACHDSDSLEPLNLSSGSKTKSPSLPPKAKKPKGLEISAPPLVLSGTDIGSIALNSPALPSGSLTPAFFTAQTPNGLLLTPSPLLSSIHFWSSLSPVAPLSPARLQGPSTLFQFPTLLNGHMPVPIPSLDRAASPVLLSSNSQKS
# In short: as §1
# FEV = target: T7, FEV (Homo sapiens, UniProt Q99581 1-238); settings: protein: recombinant; tags: N-terminal GST; dsDNA, one strand shown
# T7 sequence: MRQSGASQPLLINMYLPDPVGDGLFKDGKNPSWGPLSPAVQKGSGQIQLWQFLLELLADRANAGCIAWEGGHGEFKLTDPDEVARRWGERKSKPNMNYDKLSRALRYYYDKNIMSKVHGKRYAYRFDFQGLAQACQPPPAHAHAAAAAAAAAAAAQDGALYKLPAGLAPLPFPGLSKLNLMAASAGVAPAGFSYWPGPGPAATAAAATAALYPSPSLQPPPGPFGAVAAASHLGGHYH
# In short: as §1
# ETV5 = ETV5 (Homo sapiens, UniProt P41161 1-510); settings: protein: recombinant; tags: N-terminal GST; dsDNA, one strand shown
# Chain of ETV5 (P41161 whole entry): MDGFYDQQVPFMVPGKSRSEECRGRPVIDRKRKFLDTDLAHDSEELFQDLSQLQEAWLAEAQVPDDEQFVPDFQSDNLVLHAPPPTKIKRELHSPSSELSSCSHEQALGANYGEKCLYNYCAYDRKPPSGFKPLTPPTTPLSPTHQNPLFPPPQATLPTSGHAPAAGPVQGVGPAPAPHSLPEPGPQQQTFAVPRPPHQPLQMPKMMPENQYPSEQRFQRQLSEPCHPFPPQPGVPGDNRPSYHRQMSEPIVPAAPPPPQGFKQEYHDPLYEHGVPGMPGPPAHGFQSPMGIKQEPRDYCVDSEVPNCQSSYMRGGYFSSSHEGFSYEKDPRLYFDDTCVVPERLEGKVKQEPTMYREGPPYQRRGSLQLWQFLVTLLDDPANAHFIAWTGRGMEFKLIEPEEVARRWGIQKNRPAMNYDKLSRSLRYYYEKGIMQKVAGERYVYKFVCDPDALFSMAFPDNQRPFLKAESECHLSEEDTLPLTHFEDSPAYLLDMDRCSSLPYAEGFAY
# In short: as §1
# HSF1 = HSF1 (Homo sapiens, UniProt Q00613 1-529); settings: protein: recombinant; tags: N-terminal GST; chain copies: 3; dsDNA, one strand shown
# Chain of HSF1 (Q00613 whole entry): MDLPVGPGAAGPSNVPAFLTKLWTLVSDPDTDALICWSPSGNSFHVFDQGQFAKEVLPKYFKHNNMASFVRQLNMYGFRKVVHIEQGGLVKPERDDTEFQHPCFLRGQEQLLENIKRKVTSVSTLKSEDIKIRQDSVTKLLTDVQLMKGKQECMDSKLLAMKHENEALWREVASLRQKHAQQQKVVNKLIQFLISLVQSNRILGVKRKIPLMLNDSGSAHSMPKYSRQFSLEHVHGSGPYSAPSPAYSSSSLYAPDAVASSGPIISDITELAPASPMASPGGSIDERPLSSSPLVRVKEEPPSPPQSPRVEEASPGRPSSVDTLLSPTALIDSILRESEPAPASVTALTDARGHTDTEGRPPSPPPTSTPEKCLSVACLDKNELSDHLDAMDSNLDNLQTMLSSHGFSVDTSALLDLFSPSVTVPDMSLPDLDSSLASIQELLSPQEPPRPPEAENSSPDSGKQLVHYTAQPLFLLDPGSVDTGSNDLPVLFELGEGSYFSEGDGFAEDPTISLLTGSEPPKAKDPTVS
# In short: as §1
# SPIC = target: T8, SPIC (Homo sapiens, UniProt Q8N5J4 1-248); settings: protein: recombinant; tags: N-terminal GST; dsDNA, one strand shown
# T8 sequence: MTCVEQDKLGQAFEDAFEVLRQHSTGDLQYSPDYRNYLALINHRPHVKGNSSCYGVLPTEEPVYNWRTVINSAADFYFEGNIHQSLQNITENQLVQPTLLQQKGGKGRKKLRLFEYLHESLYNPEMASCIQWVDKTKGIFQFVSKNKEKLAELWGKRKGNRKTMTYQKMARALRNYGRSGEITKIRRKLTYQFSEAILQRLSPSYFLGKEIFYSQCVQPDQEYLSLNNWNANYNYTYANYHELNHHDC
# In short: as §1
# ELF4 = ELF4 (Homo sapiens, UniProt Q99607 1-663); settings: protein: recombinant; tags: N-terminal GST; dsDNA, one strand shown
# Chain of ELF4 (Q99607 whole entry): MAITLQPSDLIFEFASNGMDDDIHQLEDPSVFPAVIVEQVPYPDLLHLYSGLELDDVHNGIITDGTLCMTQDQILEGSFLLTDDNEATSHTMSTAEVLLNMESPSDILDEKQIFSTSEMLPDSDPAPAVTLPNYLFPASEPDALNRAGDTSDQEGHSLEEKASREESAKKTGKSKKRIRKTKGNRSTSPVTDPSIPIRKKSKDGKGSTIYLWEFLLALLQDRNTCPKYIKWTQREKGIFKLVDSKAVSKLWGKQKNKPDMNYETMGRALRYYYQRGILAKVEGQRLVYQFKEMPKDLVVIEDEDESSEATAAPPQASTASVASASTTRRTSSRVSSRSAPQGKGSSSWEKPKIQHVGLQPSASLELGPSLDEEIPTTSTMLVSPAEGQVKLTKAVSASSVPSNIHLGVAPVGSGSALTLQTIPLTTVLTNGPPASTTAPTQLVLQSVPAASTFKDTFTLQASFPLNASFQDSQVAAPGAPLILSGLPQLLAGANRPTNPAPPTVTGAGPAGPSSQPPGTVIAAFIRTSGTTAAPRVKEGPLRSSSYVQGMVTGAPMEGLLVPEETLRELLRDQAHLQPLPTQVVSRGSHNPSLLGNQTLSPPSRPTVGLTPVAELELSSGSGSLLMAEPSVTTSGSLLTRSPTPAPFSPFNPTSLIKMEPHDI
# In short: as §1
# ELK4 = target: T9, ELK4 (Homo sapiens, UniProt P28324-2 1-405); settings: protein: recombinant; tags: N-terminal GST; dsDNA, one strand shown
# T9 sequence: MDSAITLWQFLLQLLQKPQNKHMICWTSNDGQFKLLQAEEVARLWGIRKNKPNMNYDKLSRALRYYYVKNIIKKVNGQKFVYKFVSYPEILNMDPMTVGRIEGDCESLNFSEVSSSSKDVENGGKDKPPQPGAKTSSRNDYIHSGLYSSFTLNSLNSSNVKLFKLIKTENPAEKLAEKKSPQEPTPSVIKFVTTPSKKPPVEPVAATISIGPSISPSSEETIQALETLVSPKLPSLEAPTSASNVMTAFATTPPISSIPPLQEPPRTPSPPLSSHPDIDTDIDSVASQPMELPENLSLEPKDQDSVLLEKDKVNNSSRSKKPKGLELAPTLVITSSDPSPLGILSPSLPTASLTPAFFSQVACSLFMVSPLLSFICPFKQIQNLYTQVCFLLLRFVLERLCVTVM
# In short: as §1
# ETV2 = target: T10, ETV2 (Homo sapiens, UniProt O00321 1-342); settings: protein: recombinant; tags: N-terminal GST; dsDNA, one strand shown
# T10 sequence: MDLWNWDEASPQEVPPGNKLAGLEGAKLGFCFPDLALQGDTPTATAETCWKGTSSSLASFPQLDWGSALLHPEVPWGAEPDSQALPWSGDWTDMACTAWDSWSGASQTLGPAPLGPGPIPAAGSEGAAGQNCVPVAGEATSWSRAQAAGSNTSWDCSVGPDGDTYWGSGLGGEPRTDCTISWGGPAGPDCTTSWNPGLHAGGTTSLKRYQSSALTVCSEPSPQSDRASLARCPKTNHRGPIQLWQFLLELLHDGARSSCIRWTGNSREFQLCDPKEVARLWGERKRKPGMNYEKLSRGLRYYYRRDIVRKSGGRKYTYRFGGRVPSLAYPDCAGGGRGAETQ
# In short: as §1
# ELF3 = target: T11, ELF3 (Homo sapiens, UniProt P78545 1-371); settings: protein: recombinant; tags: N-terminal GST; dsDNA, one strand shown
# T11 sequence: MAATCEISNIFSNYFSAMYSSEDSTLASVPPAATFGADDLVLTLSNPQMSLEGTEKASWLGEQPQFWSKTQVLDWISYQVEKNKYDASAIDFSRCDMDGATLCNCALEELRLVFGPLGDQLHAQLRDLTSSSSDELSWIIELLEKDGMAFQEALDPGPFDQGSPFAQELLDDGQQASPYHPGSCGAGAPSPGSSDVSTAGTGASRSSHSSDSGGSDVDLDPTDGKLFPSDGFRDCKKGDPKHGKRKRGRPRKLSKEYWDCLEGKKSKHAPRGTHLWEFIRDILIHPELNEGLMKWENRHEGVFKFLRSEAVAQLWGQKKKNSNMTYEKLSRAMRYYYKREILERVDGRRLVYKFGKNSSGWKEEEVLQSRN
# In short: as §1
# CRX = CRX (Homo sapiens, UniProt O43186 1-299); settings: protein: recombinant; tags: N-terminal GST; dsDNA, one strand shown
# Chain of CRX (O43186 whole entry): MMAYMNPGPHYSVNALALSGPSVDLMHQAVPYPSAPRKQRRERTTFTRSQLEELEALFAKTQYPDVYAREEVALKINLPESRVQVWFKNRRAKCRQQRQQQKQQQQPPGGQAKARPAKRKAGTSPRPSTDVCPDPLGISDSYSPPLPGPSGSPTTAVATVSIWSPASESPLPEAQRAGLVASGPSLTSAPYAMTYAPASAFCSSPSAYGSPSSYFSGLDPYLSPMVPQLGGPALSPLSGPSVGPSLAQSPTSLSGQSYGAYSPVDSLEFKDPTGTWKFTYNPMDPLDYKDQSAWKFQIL
# In short: as §1
# ETV1 = ETV1 (Homo sapiens, UniProt P50549 1-477); settings: protein: recombinant; tags: N-terminal GST; dsDNA, one strand shown
# Chain of ETV1 (P50549 whole entry): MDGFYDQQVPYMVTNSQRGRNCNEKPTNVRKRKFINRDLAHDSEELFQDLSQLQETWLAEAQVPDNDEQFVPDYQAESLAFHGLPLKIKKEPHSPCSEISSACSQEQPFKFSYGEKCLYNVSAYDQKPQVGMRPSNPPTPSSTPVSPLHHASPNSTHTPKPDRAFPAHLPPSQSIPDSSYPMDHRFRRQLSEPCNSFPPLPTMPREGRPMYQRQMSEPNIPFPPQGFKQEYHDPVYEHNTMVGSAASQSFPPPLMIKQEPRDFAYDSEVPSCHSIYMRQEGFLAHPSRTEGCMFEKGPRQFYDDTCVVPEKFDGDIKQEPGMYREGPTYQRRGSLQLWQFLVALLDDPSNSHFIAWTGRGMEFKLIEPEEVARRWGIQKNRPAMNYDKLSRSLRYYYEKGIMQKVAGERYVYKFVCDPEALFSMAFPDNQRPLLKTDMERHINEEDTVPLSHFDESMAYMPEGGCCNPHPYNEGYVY
# In short: as §1
sequence,measurement,setting,value
ATTAGC,binding signal,FLI1,"1.17 fold enrichment (6-mer frequency, TF over GST control)"
same,binding signal,ELK1,"1.08 fold enrichment (6-mer frequency, TF over GST control)"
same,binding signal,GABPA,"1.08 fold enrichment (6-mer frequency, TF over GST control)"
same,binding signal,ERG,"1.15 fold enrichment (6-mer frequency, TF over GST control)"
same,binding signal,ELF1,"1.11 fold enrichment (6-mer frequency, TF over GST control)"
same,binding signal,EHF,"1.07 fold enrichment (6-mer frequency, TF over GST control)"
same,binding signal,SPIB,"1.03 fold enrichment (6-mer frequency, TF over GST control)"
same,binding signal,ELK3,"1.09 fold enrichment (6-mer frequency, TF over GST control)"
same,binding signal,FEV,"1.05 fold enrichment (6-mer frequency, TF over GST control)"
same,binding signal,ETV5,"1.04 fold enrichment (6-mer frequency, TF over GST control)"
same,binding signal,HSF1,"1.87 fold enrichment (6-mer frequency, TF over GST control)"
same,binding signal,SPIC,"1.22 fold enrichment (6-mer frequency, TF over GST control)"
same,binding signal,ELF4,"1.15 fold enrichment (6-mer frequency, TF over GST control)"
same,binding signal,ELK4,"1.14 fold enrichment (6-mer frequency, TF over GST control)"
same,binding signal,ETV2,"1.13 fold enrichment (6-mer frequency, TF over GST control)"
same,binding signal,ELF3,"1.14 fold enrichment (6-mer frequency, TF over GST control)"
same,binding signal,CRX,"2.83 fold enrichment (6-mer frequency, TF over GST control)"
same,binding signal,ETV1,"1.16 fold enrichment (6-mer frequency, TF over GST control)"
